Measured values from PubChem BioAssay (Tox21).
Records with an inconclusive call do not appear. Activity calls are given as the source filed them. Unless noted, calls come from the whole dose curve; as a rule, active = well fitted curve in the direction sought with a large enough effect in the repeat runs; inconclusive = weak or mixed curves; inactive = no such curve, though single readings can be large; an effect the other way counts as inactive or inconclusive.

Assays:
[1] = qHTS RealTime-Glo MT Cell Viability Assay in HepG2 cells - 32 hour (AID 1224877); note: nearly all actives have a fitted effect of over 55% in size
Procedure, shortened: (§1)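 HepG2 cells were seeded at 600 cells/well together with NanoLuc luciferase and a cell-permeant prosubstrate, preincubated 5 h at 37 C/5% CO2, then pin-dosed with compounds in DMSO. Nonlytic luminescence from viable cells was read at each time point.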

[2] = A CellTox Green Cytotoxicity Assay to monitor cytotoxicity in HepG2 cells - 24 hour (AID 1224878); note: nearly all actives have a fitted effect of over 45% in size
Procedure, shortened: (§2)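 HepG2, 600 cells/well premixed w/ CellTox Green; 5 h settle, 37 C/5% CO2; pintool cpd add (DMSO); 37 C, 40 h; fluorescence read at 0, 8, 16, 24, 32, 40 h.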

[3] = A CellTox Green Cytotoxicity Assay to monitor cytotoxicity in HepG2 cells - 40 hour (AID 1224879); note: nearly all actives have a fitted effect of over 40% in size
Procedure, shortened: as §2

[4] = qHTS RealTime-Glo MT Cell Viability Assay in HEK293 cells - 0 hour (AID 1224880); note: top concentration of the series differs between compounds; nearly all actives have a fitted effect of over 45% in size
Procedure, shortened: (§3)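 Luminescence readout at each listed time point; HEK293, 600 cells/well, RealTime-Glo MT reagent added with cells; compounds pinned (23 nL in DMSO) after 5 h at 37 C; continuous culture at 37 C.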

[5] = A CellTox Green Cytotoxicity Assay to monitor cytotoxicity in HEK293 cells - 32 hour (AID 1224881); note: nearly all actives have a fitted effect of over 40% in size
Procedure, shortened: (§4)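 Read-out: fluorescence of a cell-impermeant cyanine dye staining DNA of dead cells, proportional to cytotoxicity. HEK293, 600 cells/well with reagent, compound (23 nL DMSO) added after 5 h; reads at 0, 8, 16, 24, 32, 40 h.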

[6] = A CellTox Green Cytotoxicity Assay to monitor cytotoxicity in HepG2 cells - 0 hour (AID 1224882); note: nearly all actives have a fitted effect of over 35% in size
Procedure, shortened: as §2

[7] = A CellTox Green Cytotoxicity Assay to monitor cytotoxicity in HepG2 cells - 32 hour (AID 1224883); note: nearly all actives have a fitted effect of over 50% in size
Procedure, shortened: as §2

[8] = A CellTox Green Cytotoxicity Assay to monitor cytotoxicity in HEK293 cells - 8 hour (AID 1224884); note: nearly all actives have a fitted effect of over 35% in size
Procedure, shortened: as §4

[9] = qHTS RealTime-Glo MT Cell Viability Assay in HepG2 cells - 16 hour (AID 1224885); note: nearly all actives have a fitted effect of over 50% in size
Procedure, shortened: as §1

[10] = qHTS RealTime-Glo MT Cell Viability Assay in HEK293 cells - 24 hour (AID 1224886); note: top concentration of the series differs between compounds; nearly all actives have a fitted effect of over 50% in size
Procedure, shortened: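 HEK293 cells were seeded at 600 cells/well together with NanoLuc luciferase and cell-permeant prosubstrate, preincubated 5 h at 37 C/5% CO2, then given compound in DMSO by pintool. Luminescence from viable-cell prosubstrate reduction was read repeatedly over 40 h.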

[11] = qHTS RealTime-Glo MT Cell Viability Assay in HEK293 cells - 8 hour (AID 1224887); note: top concentration of the series differs between compounds; nearly all actives have a fitted effect of over 50% in size
Procedure, shortened: as §3

[12] = A CellTox Green Cytotoxicity Assay to monitor cytotoxicity in HEK293 cells - 16 hour (AID 1224888); note: nearly all actives have a fitted effect of over 35% in size
Procedure, shortened: as §4

[13] = qHTS RealTime-Glo MT Cell Viability Assay in HepG2 cells - 0 hour (AID 1224889); note: nearly all actives have a fitted effect of over 50% in size
Procedure, shortened: as §1

[14] = A CellTox Green Cytotoxicity Assay to monitor cytotoxicity in HepG2 cells - 8 hour (AID 1224890); note: nearly all actives have a fitted effect of over 45% in size
Procedure, shortened: as §2

[15] = qHTS assay to identify small molecule antagonists of the estrogen receptor alpha (ER-alpha) signaling pathway using the BG1 cell line in the presence of 0.1 nM 17-beta-estradiol - cell viability counter screen (AID 1259241); note: nearly all actives have a fitted effect of over 40% in size
Procedure, shortened: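 Cells were plated and left 24 hr, compounds in DMSO were pinned in, 17beta-estradiol was added to 0.1 nM final, and after 22 hr CellTiter-Fluor reagent was added for 30 min before fluorescence was read.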

[16] = qHTS assay to identify small molecule antagonists of the androgen receptor (AR) signaling pathway using the MDA cell line in the presence of 0.5 nM R1881 - cell viability counter screen (AID 1259242); note: nearly all actives have a fitted effect of over 45% in size
Procedure, shortened: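 Live-cell protease fluorescence, CellTiter-Fluor, 30 min at 37C. Cells: MDA-kb2, 3,000/well, preincubated 5 hr. Compounds plus 0.5 nM R1881 final, 16 hr, 37C, 0% CO2.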

[17] = target: Estrogen receptor (Homo sapiens) (UniProt P03372); assay: qHTS assay to identify small molecule antagonists of the estrogen receptor alpha (ER-alpha) signaling pathway using the BG1 cell line in the presence of 0.1 nM 17-beta-estradiol (AID 1259244); note: nearly all actives have a fitted effect of over 50% in size
Procedure, shortened: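 Luminescence after ONE-Glo (30 min, room temperature) measured ERE-luciferase activity in VM7Luc4E2 cells treated 22 h with compound and 0.1 nM final 17beta-estradiol as stimulator.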

[18] = qHTS assay to identify small molecule HDAC inhibitors (AID 1259364)
Procedure, shortened: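 HCT-116 (wild type), 1,500 cells/well, overnight; compound 2 hr 37C 5% CO2; HDAC-Glo I/II reagent 30 min RT; luminescence readout.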

[19] = qHTS assay to identify small molecule phospholipidosis (PLD) inducers (AID 1259344; active = well fitted curve in the direction sought with a large enough effect; an effect the other way counts as inactive or inconclusive)
Procedure, shortened: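 Cells (HepG2, 900 per well) attach for 4 h, receive LipidTOX Red and compound together, incubate 24 h at 37 C, are fixed 30 min with paraformaldehyde/Hoechst, then imaged at one site per well.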

[20] = target: Androgen receptor (Homo sapiens) (UniProt P10275); assay: qHTS assay to identify small molecule antagonists of the androgen receptor (AR) signaling pathway using the MDA cell line in the presence of 0.5 nM R1881 (AID 1259243); note: nearly all actives have a fitted effect of over 50% in size
Procedure, shortened: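 MDA-kb2, MMTV-luc (AR/GR elements); 3,000 cells/well; cpd + 0.5 nM R1881 final; 16 hr 37C, 0% CO2; ONE-Glo 30 min RT; luminescence.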
% is set by controls: 0 for no effect and ±100 for the full control effect.

Estrogen receptor (Homo sapiens), sequence (P03372 whole entry, looked up): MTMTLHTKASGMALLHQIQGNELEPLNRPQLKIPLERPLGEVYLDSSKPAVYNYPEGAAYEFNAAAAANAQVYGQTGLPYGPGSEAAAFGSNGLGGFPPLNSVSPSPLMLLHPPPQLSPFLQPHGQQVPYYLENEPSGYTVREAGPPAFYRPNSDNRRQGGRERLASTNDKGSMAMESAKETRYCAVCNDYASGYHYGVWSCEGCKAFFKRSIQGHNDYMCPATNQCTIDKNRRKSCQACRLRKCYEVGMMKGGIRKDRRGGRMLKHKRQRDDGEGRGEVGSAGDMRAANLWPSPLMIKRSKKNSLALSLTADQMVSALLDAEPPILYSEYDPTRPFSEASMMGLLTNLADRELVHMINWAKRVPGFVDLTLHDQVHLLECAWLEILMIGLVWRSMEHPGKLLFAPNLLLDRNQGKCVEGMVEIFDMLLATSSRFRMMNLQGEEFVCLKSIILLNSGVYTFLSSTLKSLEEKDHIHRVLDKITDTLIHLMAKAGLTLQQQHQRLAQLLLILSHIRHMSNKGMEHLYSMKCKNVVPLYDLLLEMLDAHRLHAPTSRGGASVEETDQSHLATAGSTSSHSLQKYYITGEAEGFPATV
Androgen receptor (Homo sapiens), sequence (P10275 whole entry, looked up): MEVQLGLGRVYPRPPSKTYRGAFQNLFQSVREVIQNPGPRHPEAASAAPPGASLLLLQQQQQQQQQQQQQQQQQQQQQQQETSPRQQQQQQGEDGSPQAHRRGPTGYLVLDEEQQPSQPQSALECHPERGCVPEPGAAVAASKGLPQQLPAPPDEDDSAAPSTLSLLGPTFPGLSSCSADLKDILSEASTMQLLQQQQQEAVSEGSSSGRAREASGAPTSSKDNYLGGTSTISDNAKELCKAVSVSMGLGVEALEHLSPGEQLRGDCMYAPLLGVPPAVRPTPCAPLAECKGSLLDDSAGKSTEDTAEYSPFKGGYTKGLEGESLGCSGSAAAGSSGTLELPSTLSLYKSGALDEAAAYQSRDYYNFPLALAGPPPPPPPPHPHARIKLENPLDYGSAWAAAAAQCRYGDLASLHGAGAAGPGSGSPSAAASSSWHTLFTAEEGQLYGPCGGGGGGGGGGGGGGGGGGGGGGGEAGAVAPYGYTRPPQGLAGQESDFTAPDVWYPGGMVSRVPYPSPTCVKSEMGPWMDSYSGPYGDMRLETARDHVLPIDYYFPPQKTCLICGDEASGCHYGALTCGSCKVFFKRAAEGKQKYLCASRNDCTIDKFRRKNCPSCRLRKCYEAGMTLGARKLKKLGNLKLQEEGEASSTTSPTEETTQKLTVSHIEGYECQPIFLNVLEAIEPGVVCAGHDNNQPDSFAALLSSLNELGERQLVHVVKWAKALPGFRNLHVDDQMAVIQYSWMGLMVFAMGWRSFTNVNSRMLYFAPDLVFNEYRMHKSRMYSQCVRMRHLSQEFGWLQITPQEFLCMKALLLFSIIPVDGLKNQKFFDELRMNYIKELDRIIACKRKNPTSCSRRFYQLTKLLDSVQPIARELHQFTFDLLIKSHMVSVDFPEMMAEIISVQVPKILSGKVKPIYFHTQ

COP(=O)(O)OP(=O)(O)OC
inactive: outcome [1] | Potency [2] | Potency [3] | Potency [4] | Potency [5] | Potency [6] | Potency [7] | Potency [8] | outcome [9] | Potency [10] | Potency [11] | Potency [12] | Potency [13] | Potency [14] | outcome [15] | outcome [16] | outcome [17] | Potency [18]

CC1(C)Oc2ccc(C#N)cc2[C@@H](N2CCCC2=O)[C@@H]1O
inactive: outcome [1] | Potency [2] | Potency [3] | Potency [4] | Potency [5] | Potency [6] | Potency [7] | Potency [8] | outcome [9] | Potency [10] | Potency [11] | Potency [12] | Potency [13] | Potency [14] | outcome [15] | outcome [16] | outcome [17] | outcome [19] | Potency [18]

CC(C)OC(=O)OCOP(=O)(CO[C@H](C)Cn1cnc2c(N)ncnc21)OCOC(=O)OC(C)C
inactive: outcome [1] | Potency [2] | Potency [3] | Potency [4] | Potency [5] | Potency [6] | Potency [7] | Potency [8] | outcome [9] | Potency [10] | Potency [11] | Potency [12] | Potency [13] | Potency [14] | outcome [15] | outcome [16] | outcome [17] | outcome [19] | Potency [18]

COC(=O)c1cc(Cl)cc(Cl)c1
inactive: outcome [1] | Potency [2] | Potency [3] | Potency [4] | Potency [5] | Potency [6] | Potency [7] | Potency [8] | outcome [9] | Potency [10] | Potency [11] | Potency [12] | Potency [13] | Potency [14] | outcome [15] | outcome [16] | Potency [20] | outcome [17]

O=C(O)CNC(=O)CNC(=O)CNC(=O)CSC(=O)c1ccccc1
inactive: outcome [1] | Potency [2] | Potency [3] | Potency [4] | Potency [5] | Potency [6] | Potency [7] | Potency [8] | outcome [9] | Potency [10] | Potency [11] | Potency [12] | Potency [13] | Potency [14] | outcome [15] | outcome [16] | outcome [17] | PLD induction [19] 1.13% [at 7.66 µM]

N[C@@H](CSCCCO)C(=O)O
inactive: activity change, negative = cytotoxic [1] 2.25% [at 15.8 µM] | cytotoxicity [2] -17.7% [at 15.8 µM] | cytotoxicity increase [3] -14.5% [at 15.8 µM] | activity change, negative = cytotoxicity [4] -0.729% [at 15.8 µM] | cytotoxicity increase [5] -0.789% [at 15.8 µM] | cytotoxicity [6] -7.54% [at 15.8 µM] | cytotoxicity increase [7] -15.9% [at 15.8 µM] | cytotoxicity increase [8] -2.04% [at 15.8 µM] | activity change, negative = cytotoxic [9] 0.578% [at 15.8 µM] | activity change, negative = cytotoxicity [10] 2.46% [at 15.8 µM] | activity change, negative = cytotoxicity [11] -0.319% [at 15.8 µM] | activity change [12] 3.31% [at 15.8 µM, hits give high values] | activity change, negative = cytotoxicity [13] -0.41% [at 15.8 µM] | cytotoxicity increase [14] -14.5% [at 15.8 µM] | activity change, negative = cytotoxicity [15] -2.4% [at 19 µM] | viability change, negative = cytotoxic [16] 2.53% [at 19 µM] | activity, negative = inhibition [20] -8.92% [at 19 µM] | activity change, negative = inhibition [17] -4.57% [at 19 µM] | outcome [19] | activity change, negative = inhibition [18] -2.63% [at 19 µM]

Cn1nnc2c(C(N)=O)ncn2c1=O
inactive: outcome [1] | Potency [2] | Potency [3] | Potency [4] | Potency [5] | Potency [6] | Potency [7] | Potency [8] | outcome [9] | Potency [10] | Potency [11] | Potency [12] | Potency [13] | Potency [14] | outcome [15] | outcome [16] | outcome [17] | outcome [19] | Potency [18]

Cc1cc(-c2ccccc2)nnc1NCCN1CCOCC1
inactive: outcome [1] | Potency [2] | Potency [3] | Potency [4] | Potency [5] | Potency [6] | Potency [7] | Potency [8] | outcome [9] | Potency [10] | Potency [11] | Potency [12] | Potency [13] | Potency [14] | outcome [15] | outcome [16] | outcome [17] | Potency [18]

N#Cc1ccccc1O
inactive: outcome [1] | Potency [2] | Potency [3] | Potency [4] | Potency [5] | Potency [6] | Potency [7] | Potency [8] | outcome [9] | Potency [10] | Potency [11] | Potency [12] | Potency [13] | Potency [14] | outcome [15] | outcome [16] | outcome [17] | Potency [18]

O=C1c2ccccc2C(=O)c2cc(Cl)ccc21
inactive: activity change, negative = cytotoxic [1] -5.12% [at 6.97 µM] | cytotoxicity [2] 0.241% [at 6.97 µM] | cytotoxicity increase [3] 1.15% [at 6.97 µM] | activity change, negative = cytotoxicity [4] 3.49% [at 6.97 µM] | cytotoxicity increase [5] -1.78% [at 6.97 µM] | cytotoxicity [6] 3.98% [at 6.97 µM] | cytotoxicity increase [7] 0.512% [at 6.97 µM] | cytotoxicity increase [8] -6.44% [at 6.97 µM] | activity change, negative = cytotoxic [9] 1.7% [at 6.97 µM] | activity change, negative = cytotoxicity [10] 2.92% [at 6.97 µM] | activity change, negative = cytotoxicity [11] 6.4% [at 6.97 µM] | activity change [12] -0.237% [at 6.97 µM, hits give high values] | activity change, negative = cytotoxicity [13] 1.38% [at 6.97 µM] | cytotoxicity increase [14] -0.731% [at 6.97 µM] | activity change, negative = cytotoxicity [15] 1.79% [at 8.39 µM] | viability change, negative = cytotoxic [16] 2.58% [at 8.39 µM] | activity change, negative = inhibition [17] 6.71% [at 8.39 µM] | activity change, negative = inhibition [18] -13.5% [at 8.39 µM]

CCC[C@@H]1C[C@@H](C(=O)N[C@@H]([C@H]2O[C@H](SC)[C@H](O)[C@@H](O)[C@H]2O)[C@@H](C)O)N(C)C1
inactive: outcome [1] | Potency [2] | Potency [3] | Potency [4] | Potency [5] | Potency [6] | Potency [7] | Potency [8] | outcome [9] | Potency [10] | Potency [11] | Potency [12] | Potency [13] | Potency [14] | outcome [15] | outcome [16] | outcome [17] | outcome [19]

CC1CC(=O)CC(C)(C)C1 (stereo not given)
inactive: outcome [1] | Potency [2] | Potency [3] | Potency [4] | Potency [5] | Potency [6] | Potency [7] | Potency [8] | outcome [9] | Potency [10] | Potency [11] | Potency [12] | Potency [13] | Potency [14] | outcome [15] | outcome [16] | outcome [17] | Potency [18]

CCOc1ccccc1OCC1CNCCO1 (stereo not given)
inactive: outcome [1] | Potency [2] | Potency [3] | Potency [4] | Potency [5] | Potency [6] | Potency [7] | Potency [8] | outcome [9] | Potency [10] | Potency [11] | Potency [12] | Potency [13] | Potency [14] | outcome [15] | outcome [16] | Potency [20] | outcome [17] | Potency [18]
